The results in this text go back to PubChem BioAssay AID1554 (Broad Institute, 2009).

Each structure is given as a SMILES string. Among all 300,000 compounds or so, about 520 (0.17%) were called active. This is one part of a sample in which actives are shown more often than they occur. Rule as the data show it: active = inhibition above about 50%; inconclusive = no clear call, values can overlap the other calls; inactive = below that.

This assay is described as follows: PubChem AID 1554. The settings on record: BJeLR (HRASV12) viability, CellTiter-Glo ATP luminescence, 48 h; hits give high values; concentration not given here.
With `N#C/C(=C(\O)C(F)(F)F)c1nnc2n1CCCCC2`, the inhibition is -1.07% (inactive).
As for `O=C1CC(N2CCN(C(c3ccccc3)c3ccccc3)CC2)C(=O)N1` (configuration not stated), the figure is -3.58% (inactive); as for `Cc1cccc(-n2ncc(C#N)c2-n2cccc2)c1`, -4.28% (inactive); as for `COc1cc(OC)cc(C(=O)N[C@H](C(=O)Nc2nc3ccccc3[nH]2)C(C)C)c1`, 50.8% (active).
The result for `Cc1ccc(NC(=O)c2cnc(SCC(=O)NCC3CCCO3)n(C)c2=O)cc1` (configuration not stated) reads 1.95% (inactive); that for `CCOc1ccc(C(C)=O)cc1CSc1nnc(-c2ccncc2)n1CCOC`, -17.6% (inactive).
On to `CC(NC(=O)CCCC1CCCCC1)c1ccc(S(N)(=O)=O)cc1` (configuration not stated), for which the inhibition was 10.8% (inactive).
With `COc1ccc(/C=C(\C#N)c2c[nH]c3ccccc23)cc1`, the inhibition is 52.5% (active).
The result for `Cc1c(NC(=O)Nc2cccc([N+](=O)[O-])c2)c(=O)n(-c2ccccc2)n1C` reads 1.78% (inactive); that for `Cc1[nH]c(C)c(S(=O)(=O)N2CCN(c3cccc(C(F)(F)F)c3)CC2)c1C(=O)N1CCCCC1`, 0.76% (inactive); that for `Cc1cc(C)n(-c2ccc(C(=O)O)cc2[N+](=O)[O-])n1`, 3.87% (inactive).
Consider `CNS(=O)(=O)c1cccc(C(=O)NC2CCCc3ccccc32)c1` (configuration not stated), for which the inhibition was -3.04% (inactive).
As for `COc1ccc(S(=O)(=O)Nc2ccc3c(c2)OCO3)cc1Cl`, the figure is 4.86% (inactive); as for `CCc1ccc(-c2nn(-c3ccccc3)cc2CSC(=N)N)cc1`, 103% (active).
Take `CCOC(=O)c1cc2cc3ccccc3cc2oc1=O`: the inhibition is -11.8% (inactive).
The result for `O=C(Oc1ccc(Br)cc1)c1cccnc1` reads -11.9% (inactive); that for `COc1ccc(CN(C)C(=O)CC(c2ccccc2)c2ccccc2)cc1`, 3.85% (inactive); that for `Nc1ccc(-n2nncc2-c2ccco2)cc1`, 11.6% (inactive).
The result for `COc1ccccc1N1CCN(C(=O)c2cc(=O)c3cc(C)cc(C)c3o2)CC1` reads 58.9% (active); that for `Cn1cc(CCC(=O)N2CCCC(C(=O)c3ccc(C(C)(C)C)cc3)C2)cn1` (configuration not stated), -7.89% (inactive); that for `Cc1ccc(Nc2cc(C)nc3c(C)ccc([N+](=O)[O-])c23)cc1`, -0.482% (inactive).
Take `CCOc1ccc2[nH]c3nc(SCC(=O)NC4CCCC4)nnc3c2c1`: the inhibition is 19.9% (inactive).
The result for `COc1ccc(C(CCN(Cc2ccc(OC)c(OC)c2)C(=O)CCl)c2ccccc2)cc1` (configuration not stated) reads 85.3% (active); that for `COc1cc2c(C(=O)N(C)c3cc(Cl)ccc3OC)cn(C)c(=O)c2cc1OC`, -4.19% (inactive); that for `CC1COc2ccccc2N1S(=O)(=O)c1ccccc1` (configuration not stated), -0.313% (inactive).
The result for `COc1ccc(C2=NOC(Cn3nc(C(=O)NCc4ccc5c(c4)OCO5)cc3-c3ccccc3)C2)cc1` (configuration not stated) reads 8.13% (inactive); that for `CC(C)(C)c1ccc(/C=C2\SC(=O)N=C2N)cc1`, -2.23% (inactive); that for `CCCOc1ccccc1C1CC(=O)Nc2cc3c(cc21)OCO3` (configuration not stated), 21.8% (inactive).
As for `O=C(NCc1ccc2c(c1)OCO2)c1sccc1Br`, the figure is -9.24% (inactive); as for `COc1ccc(CCNC(=O)COC(=O)Cc2cc(OC)c(OC)c(OC)c2)cc1`, 0.941% (inactive); as for `CC1(C)CC(=O)C=C(N2CCCC2)C1`, 0.434% (inactive).
For `CCCCOc1ccc(C(=O)NN2CCN(C)CC2)cc1`, the inhibition was 1.04% (inactive).
As for `Cc1ccc(O)c(/C=N/NC(=O)COc2ccc3c(C)cc(=O)oc3c2)c1`, the figure is -1.41% (inactive).
As for `CCCCCN1CC(O)=C(c2ccccc2)C1=N`, the figure is -8.91% (inactive).
The result for `Cc1ccc(/C=C/C(=O)Nc2ccc([N+](=O)[O-])c(NC(=O)/C=C/c3ccc(C)o3)c2)o1` reads -29.1% (inactive); that for `COc1cc(NS(=O)(=O)c2ccc(NC(=S)NC(=O)c3ccc(Br)cc3)cc2)ncn1`, -4.7% (inactive).
Consider `CC(=O)N1CCN(c2ccc(NCc3ccc(C(C)C)cc3)cc2)CC1`, for which the inhibition was -2.24% (inactive).
As to `COCCNS(=O)(=O)c1cc(Br)ccc1OC`, the inhibition was -2.67% (inactive).
The result for `COCCNC(=S)N1CCN(C)CC1` reads 6.68% (inactive).
As for `O=C(CNC(=O)c1ccccc1)Oc1ccc([N+](=O)[O-])cc1`, the figure is -1.21% (inactive).
Turning to `CCOC(=O)C1=C(CSc2nnnn2C)N(C)C(=O)NC1c1ccccc1` (configuration not stated), the inhibition was 0.916% (inactive).
As for `CCOc1ccc(C(CC(=O)O)n2cnnn2)cc1OC` (configuration not stated), the figure is -0.928% (inactive); as for `Cc1ccccc1NC(=O)c1nn(-c2ccc(F)c(F)c2)ccc1=O`, -12.5% (inactive).
For the molecule `CN1CCN(c2ccc(NC(=O)c3ccccc3)cc2)CC1`, the inhibition was -5.43% (inactive).
As for `CC[C@]1(O)CC2CN(CCc3c([nH]c4ccccc34)[C@@](C(=O)OC)(c3cc4c(cc3OC)N(C=O)[C@H]3[C@@](O)(C(=O)OC)[C@H](OC(C)=O)[C@]5(CC)C=CCN6CC[C@]43[C@@H]65)C2)C1` (some centres not stated), the figure is 34.8% (inactive); as for `O=C(/C=C/c1ccco1)Nc1ccc(Oc2ccccc2)cc1`, 66.3% (active).
As for `Cc1ccc(CN2CCNC(=O)C2CC(=O)NCc2csc(C(C)C)n2)cc1` (configuration not stated), the figure is -3.33% (inactive); as for `CC1CCCC(N2CCN(C(=O)c3ccc(F)cc3)CC2)C1` (configuration not stated), -5.87% (inactive).
For the molecule `CC(C)Cn1c(=O)c2ccccc2n2c(CCC(=O)NCc3ccccn3)nnc12`, the inhibition is -6.38% (inactive).
For the molecule `CC(C)Cc1nnc(NC(=O)CN2C(=O)NC3(CCCCC3)C2=O)s1`, the inhibition was 4.35% (inactive).
As for `COc1c(C(=O)N2CCCC2)ccc2ccccc12`, the inhibition is -16.2% (inactive).
The result for `CCOC(=O)c1c(C)[nH]c(C)c1S(=O)(=O)N(C)CC(=O)Nc1ccccc1C` reads 1.31% (inactive); that for `CC[C@H]1CC2CN3CCc4c([nH]c5ccccc45)C(C(=O)OC)(C2)C13` (some centres not stated), 2.65% (inactive).
For `COc1cc(-c2c(-c3ccc4c(c3)OCO4)noc2C)ccc1F`, the inhibition was -5.31% (inactive).
The result for `COc1ccc2c(c1)N(C)/C(=C1/SC(=S)N(NC(C)=O)C1=O)S2` reads 1.69% (inactive); that for `CC1(C)O[C@H]2CC(=O)OCC23[C@H]2CC[C@@]4(C)[C@H](c5ccoc5)OC(=O)[C@H]5O[C@]54[C@]2(C)C(=O)C[C@@H]13` (some centres not stated), 4.22% (inactive); that for `CCCn1c(=N)n(CC(=O)c2ccc(Cl)c(Cl)c2)c2ccccc21`, 3.45% (inactive).

The term inhibition denotes the drop in the measured response relative to a control, in per cent.
